This is one part of a sample in which hits are shown more often than they occur.
KDM5B inh – inhibitors of human KDM5B histone demethylase; Potency, µM (series often up to 57.7 µM), hits mostly inhibitors; KDM5B demethylase, FDH-coupled NADH fluorescence (FDH is formaldehyde dehydrogenase); 220,000 compounds, 2.6% hits; active = well fitted inhibition curve with a large enough effect; note: 0% is about no effect; nearly all actives have a fitted effect of over 70% in size
Target sequence (Q9UGL1 whole entry, looked up): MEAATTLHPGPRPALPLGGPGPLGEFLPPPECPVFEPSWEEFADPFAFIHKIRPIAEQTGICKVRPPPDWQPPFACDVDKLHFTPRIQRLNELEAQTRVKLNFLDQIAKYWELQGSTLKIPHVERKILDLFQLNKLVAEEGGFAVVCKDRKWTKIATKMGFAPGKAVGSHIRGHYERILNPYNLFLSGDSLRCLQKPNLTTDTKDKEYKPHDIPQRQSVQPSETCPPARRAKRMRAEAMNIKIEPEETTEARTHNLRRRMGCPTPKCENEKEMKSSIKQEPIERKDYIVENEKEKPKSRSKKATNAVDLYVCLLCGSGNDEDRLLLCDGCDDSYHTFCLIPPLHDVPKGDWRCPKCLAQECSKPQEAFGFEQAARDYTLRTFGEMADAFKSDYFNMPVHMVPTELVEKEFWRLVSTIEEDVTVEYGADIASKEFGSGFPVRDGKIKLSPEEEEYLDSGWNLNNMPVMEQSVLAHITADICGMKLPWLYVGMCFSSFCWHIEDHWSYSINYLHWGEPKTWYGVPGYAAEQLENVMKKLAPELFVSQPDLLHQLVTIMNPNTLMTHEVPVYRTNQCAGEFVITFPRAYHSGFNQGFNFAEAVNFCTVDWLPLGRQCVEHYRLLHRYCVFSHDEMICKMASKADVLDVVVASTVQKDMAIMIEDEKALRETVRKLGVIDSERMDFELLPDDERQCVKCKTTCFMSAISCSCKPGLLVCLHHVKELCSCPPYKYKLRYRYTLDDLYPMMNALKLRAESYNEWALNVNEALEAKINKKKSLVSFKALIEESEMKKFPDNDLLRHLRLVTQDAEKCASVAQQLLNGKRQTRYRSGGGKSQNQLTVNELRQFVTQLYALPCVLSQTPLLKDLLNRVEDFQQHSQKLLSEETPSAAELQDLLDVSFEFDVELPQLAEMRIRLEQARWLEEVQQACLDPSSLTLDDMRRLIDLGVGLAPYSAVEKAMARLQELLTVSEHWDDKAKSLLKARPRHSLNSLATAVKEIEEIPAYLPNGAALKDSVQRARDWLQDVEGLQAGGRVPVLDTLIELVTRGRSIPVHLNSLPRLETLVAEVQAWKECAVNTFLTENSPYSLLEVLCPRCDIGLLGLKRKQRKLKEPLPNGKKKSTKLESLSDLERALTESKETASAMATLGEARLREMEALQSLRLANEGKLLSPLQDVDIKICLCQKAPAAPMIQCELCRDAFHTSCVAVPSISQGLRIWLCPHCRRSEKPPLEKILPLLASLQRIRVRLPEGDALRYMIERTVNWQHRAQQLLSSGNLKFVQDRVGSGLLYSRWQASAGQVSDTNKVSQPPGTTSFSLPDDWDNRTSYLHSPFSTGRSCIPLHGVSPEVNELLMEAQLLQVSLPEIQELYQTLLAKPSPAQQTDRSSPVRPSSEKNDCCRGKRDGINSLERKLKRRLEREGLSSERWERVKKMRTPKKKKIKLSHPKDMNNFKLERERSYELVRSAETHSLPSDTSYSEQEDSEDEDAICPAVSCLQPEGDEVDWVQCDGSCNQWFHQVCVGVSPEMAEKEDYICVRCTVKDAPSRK
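qHTS format, multiple compound concentrations. Buffer 50 mM HEPES pH 7.5/0.01% Tween-20; 200 nM KDM5BΔAP final; 10 min compound preincubation; substrate-mix levels 12.5 µM peptide, 25 µM α-KG, 0.25 mM NAD⁺; 30 min RT; ΔRFU.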
* = called active by the depositor; i = inactive. Potency is the fitted concentration of half-maximal effect.

SMILES	KDM5B inh
COc1ccc(-c2[nH]nc3ncc(-c4ccccc4O)nc23)cc1F	i
Cc1cc(N(CCO)CCO)n2nc(Cc3ccc(Cl)cc3)nc2n1	i
Cc1ccc(C)c(-n2nc(-c3c(C)nc4scc(CC(=O)NCc5ccco5)n4c3=O)cc2C)c1	20µM*
Cc1ccc(S(=O)(=O)N2CCCC(CNC(=O)c3cccs3)C2)cc1 (stereo not drawn)	i
Cc1cccc(CN2CCCC(O)(CN3CCNC(=O)C3(C)C)C2=O)c1 (stereo not drawn)	i
COCC(=O)N[C@H]1C[C@@H](CO)N(Cc2cccc(F)c2F)C1	i
O=C(O)c1cccnn1	i
COc1cc(OC)cc(C(=O)NCC(=O)O)c1	i
CC(C)C(=O)Nc1ccc(C2(C(=O)N3CCCC3)CCCCC2)cc1	i
O=C(NC1CC1)c1cc(-c2ccccc2)nc2ccccc12	i
O=C(c1ccccc1C(F)(F)F)N1CCc2nc3cc[nH]n3c(=O)c2C1	31.6µM*
COCCN1CCC2(CCC1=O)CN(c1ccc(C#N)cn1)CCN2C (stereo not drawn)	28.2µM*
CCC(CO)NC(=S)Nc1cccc(C)c1 (stereo not drawn)	i
O=C(O)CCc1ncc(-c2ccccc2F)o1	i
COc1ccc(C(=O)ON=C2CCCCC2)cc1I	i
Cc1ccccc1-n1cc(CN(C)C(=O)CN2CC3(CCCC3)CC2=O)cn1	i
COc1ccc(OC)c(NC(=O)Cn2c(N3CCc4ccccc4C3)nc(C)cc2=O)c1	28.2µM*
O=C(NCc1ccc(F)cc1)c1cc(Br)cn2ccnc12	31.6µM*
COc1cccc([C@H]2CN(C(=O)c3c(-c4ccccc4)noc3C)C[C@@H]2N)c1	i
Oc1ccc(C2(c3cccc(F)c3)CCCCC2)cc1	i
Cc1ccc2c(c1)CCCN2C(=O)c1n[nH]c(=O)c2ccccc12	i
CC1(C)Cc2ccccc2-c2nnc(-c3ccc(Br)o3)n21	i
CN1Cc2cccn2CC1CNC(=O)c1nn(C)c2ccccc12 (stereo not drawn)	15.8µM*
COc1cc(/C=C(/C#N)c2ccccn2)ccc1OCc1cccc(C(F)(F)F)c1	i
COc1ccc(C)cc1NC(=O)C1CCCN(c2ncnc3onc(-c4ccc(F)cc4)c23)C1 (stereo not drawn)	i
SMILES	KDM5B inh
O=C(Cc1csc(-c2ccccc2Cl)n1)Nc1nc2c(s1)CCCCC2	i
Cn1ncc2c(C(=O)NC3CC3)cc(-c3ccc(F)cc3)nc21	112µM*
CCN(CC)CCNC(=O)C(C)c1n[nH]c(=O)c2ccccc12 (stereo not drawn)	i
Cc1ccc(S(=O)(=O)N(CC(=O)N2CCc3ccccc3C2)Cc2cccc(C)c2)cc1	i
Cc1ccccc1NC(=O)c1ccc2c(Cl)c3c(nc2c1)CCCC3	i
Cc1ccccc1-n1cc(-c2ccnc(NC(C)Cc3ccncc3)n2)cn1 (stereo not drawn)	25.1µM*
CCOC(=O)/C=C/c1cccc(C(C)=O)c1	i
CN1CCC(NC(=O)c2cccc3ccccc23)CC1	i
CC1CCCCN1S(=O)(=O)c1ccc(NC(=O)c2cc(=O)c3cc(Cl)ccc3o2)cc1 (stereo not drawn)	i
Cc1nn(CC(=O)NCc2cccnc2)c(=O)c2nc(-c3ccccc3)sc12	28.2µM*
CCOC(=O)c1cnc(N2CCN(Cc3ccccc3)CC2)c2ccccc12	i
COc1ccccc1CCC(=O)N1C[C@@H](CO)[C@H](NC(C)=O)C1	i
CCOCC(=O)N1c2ccccc2CC1c1noc(C(C)C)n1 (stereo not drawn)	i
Cc1ccccc1C(=O)N[C@H]1[C@H](O)[C@H](O)C[C@@H]1c1ccc(N2CCOCC2)nc1	31.6µM*
CC(C(=O)N1CCNC1=O)N(C)Cc1ccccc1Cl (stereo not drawn)	i
COCC1CN(C2CCC2)CC12CCN(C(=O)Cc1cccc(F)c1)CC2 (stereo not drawn)	i
Cc1nn(C(C)C)c(C)c1NC(=O)c1cc2occc2n1Cc1ccccc1Cl	i
CC(=O)N1CCCC2(C1)CN(C)c1ccc(C(=O)NC(C)C)cc12 (stereo not drawn)	35.5µM*
CN(C)C[C@@H]1CN(C2CCOCC2)C[C@H]1NC(=O)c1cc2ccccc2[nH]1	28.2µM*
O=C(CSc1nnc(-c2cccc(S(=O)(=O)N3CCCC3)c2)o1)c1ccccc1	i
CC(C)c1noc(-c2cccn3c(CNC(=O)c4cc(F)ccc4F)nnc23)n1	25.1µM*
O=C(COc1c(I)cc(Cl)c2cccnc12)NC12CC3CC(CC(C3)C1)C2	i
COc1ccc(-c2cc(N3CCC(NC(=O)c4cc(C)ccc4C)CC3)n[nH]2)cc1	i
COc1cc(C#N)ccc1OC(C)C(=O)Nc1ccc(C)cc1C (stereo not drawn)	i
Cc1[nH]c2ccccc2c1C(=O)C(=O)Nc1ccccc1CN(C)C	i
SMILES	KDM5B inh
COc1ccc2cc(C3CN(C(=O)CNC(=O)C(C)C)CCO3)ccc2c1 (stereo not drawn)	i
Cn1nccc1-c1ccc2ncn(-c3ccc(F)cc3F)c(=O)c2n1	39.8µM*
Cn1c(=O)[nH]c(=O)c2c1nc(N1CCN(Cc3ccc(F)cc3)CC1)n2Cc1ccccc1	i
CCn1cnc2c1c(=O)n(CC(=O)NCc1cccs1)c(=O)n2Cc1ccccc1	i
CCc1nc(CN2CCOc3c(O)cc(-c4nc(C)cnc4C)cc3C2)no1	i
CC(=O)c1csc(NC(=O)c2nn(C)c(=O)c3ccccc23)n1	i
CC1(c2ccccc2)NC(=O)N(Cc2ncc(-c3ccccc3)o2)C1=O (stereo not drawn)	i
N#Cc1ccc(NC(=O)Cn2c(=O)c3c(ncn3C3CCCC3)n(Cc3ccccc3)c2=O)cc1	i
COc1ccc(C2=NS(=O)(=O)N(C)C(C(=O)NC(C)C)=C2)cc1OC	i
COC(=O)CNC(=O)C1CCc2nnc(-c3ccc(Cl)cc3Cl)n21 (stereo not drawn)	i
O=C(NCCN1CCCCC1)c1ccc(-c2ccc(N3CCCCC3)nc2)cc1	28.2µM*
Cc1cccc(N2CCN(C(=O)C3CCN(S(=O)(=O)c4cn(C)c(C)n4)CC3)CC2)c1C	i
COc1ccccc1Oc1coc2cc(OC(=O)c3cccs3)ccc2c1=O	i
Cc1nc(Cc2nn3c(-c4ccccc4)nnc3s2)cs1	i
Cc1nn2c(c1-c1ccccc1OCc1ccccc1)N(Cc1nccn1C)CCC2	i
COCCNc1ncnc2onc(-c3ccc(F)cc3)c12	i
O=C(NCCc1noc(-c2cccnc2)n1)NC1CCCCC1	i
O=C(Cc1cn2ccsc2n1)N1CCCn2nc(C(O)C3CC3)cc2C1 (stereo not drawn)	i
COc1cc(CN2CC[C@H](c3nc4ccccc4o3)C2)cc(OC)c1OC	i
CC(/C=N/NC(=O)C1CC1c1ccc(C(C)(C)C)cc1)c1ccccc1 (stereo not drawn)	i
CCOc1ccccc1NC(=O)C1CCN(c2nc3ccccc3o2)CC1	i
Fc1ccc(CCc2nc(C3CCOC3)no2)cc1F (stereo not drawn)	i
COCCNc1ncnc2c1CN(C1CCNCC1)C(=O)CN2C	50.1µM*
C[C@H](NC(=O)Cn1ccc2ccc(OCc3ccccc3)cc21)C(=O)O	i
CCCn1c(=O)c2ccc(C(=O)NCC(C)C)cc2n2c(SCc3ccc(F)cc3)nnc12	i
COc1ccc(-n2nnnc2SCC(=O)NC(C)c2ccc(-c3ccccc3)cc2)cc1 (stereo not drawn)	i
CCNC(=O)Cc1ccc(N(Cc2ccccc2)C(=O)c2ccco2)cc1	i
N#CC1=C(N)OC2=C(C(=O)CC(c3ccccc3)C2)C1Cc1ccccc1 (stereo not drawn)	i
C[C@H](O)c1onc(-c2ccc(F)cc2)c1C(=O)NC1CCC1	i

Screening data from PubChem BioAssay.
